Data: ChEMBL document CHEMBL3433997, “St. Jude Leishmania screening dataset” (2016)

Tests used:
Type in all cases: functional
[1] = target: Solute carrier family 2, facilitated glucose transporter member 1 (Homo sapiens) (UniProt P11166); assay: ST_JUDE_LEISH: Cytotoxicity at 2uM final concentration against transgenic Leishmania Mexicana promastigotes LmGLUT1 that are glucose transport deficient and complemented with the human glucose transporter GLUT1. Activity is measured by DNA content using SYBR green in vitro
[2] = target: Hexose transporter 1 (Plasmodium falciparum) (UniProt O97467); assay: ST_JUDE_LEISH: Cytotoxicity at 2uM final concentration against transgenic Leishmania Mexicana promastigotes LmPfHT that are glucose transport deficient and complemented with the Plasmodium falciparum hexose transporter. Activity is measured by DNA content using SYBR green in vitro
[3] = target: Glucose transporter (Leishmania mexicana) (UniProt O61059); assay: ST_JUDE_LEISH: Cytotoxicity at 2uM final concentration against transgenic Leishmania Mexicana promastigotes LmGT2 that are glucose transport deficient and complemented with the L. Mexicana glucose transporter 2. Activity is measured by DNA content using SYBR green in vitro

Chain of Solute carrier family 2, facilitated glucose transporter member 1 (Homo sapiens) (P11166 whole entry): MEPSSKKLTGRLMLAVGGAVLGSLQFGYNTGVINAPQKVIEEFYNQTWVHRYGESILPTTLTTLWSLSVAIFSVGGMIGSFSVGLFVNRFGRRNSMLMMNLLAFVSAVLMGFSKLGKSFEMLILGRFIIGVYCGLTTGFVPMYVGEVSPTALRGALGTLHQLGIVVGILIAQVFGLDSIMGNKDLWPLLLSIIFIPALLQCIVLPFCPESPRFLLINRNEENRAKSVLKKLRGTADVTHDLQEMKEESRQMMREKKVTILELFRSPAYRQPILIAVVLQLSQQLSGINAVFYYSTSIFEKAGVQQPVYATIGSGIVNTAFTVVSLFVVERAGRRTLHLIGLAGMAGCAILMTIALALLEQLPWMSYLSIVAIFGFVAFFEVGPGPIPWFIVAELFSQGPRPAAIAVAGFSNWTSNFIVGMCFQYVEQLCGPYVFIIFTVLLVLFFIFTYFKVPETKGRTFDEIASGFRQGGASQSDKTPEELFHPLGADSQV

Structure (SMILES) | inhibition [1] [%] | inhibition [2] [%] | inhibition [3] [%]
CCN(CC)/C(=N/C(=N)Nc1ccc(Cl)cc1)NCCCCCCCCN/C(=N\C(=N)Nc1ccc(Cl)cc1)N(CC)CC | 0.33 | -0.74 | -0.07
FC(F)(F)c1cc(C(F)(F)F)c2cc(CNCCCNc3nc4ccccc4[nH]3)[nH]c2c1 | -1.02 | 0.32 | -1.92
N=c1n(CCN2CCCCC2)c2ccccc2n1CC(=O)c1cccc([N+](=O)[O-])c1 | 2.8 | 4.32 | 0.59
CCN(CCCN1CCCCC1)c1cc(C)nc(Nc2ccc(C(C)C)cc2)n1 | -0.68 | 1.56 | 2.4
CCc1cn2c3c(cc(C(=O)N[C@@H](Cc4cccc(F)c4)[C@H](O)CNC4CC4)cc13)N(C)S(=O)(=O)CC2 | 2.18 | 3.5 | 4.48
COc1ccccc1CN1CCC(CNC(=O)c2cc(-c3cccc(C(F)(F)F)c3)cs2)C1 (stereo unspecified) | 0.96 | 1.45 | 1.94
CCOc1ccc2c(c1)OC(c1ccccc1)(C(F)(F)F)NC2=O (stereo unspecified) | 0.56 | -0.92 | 1.65
COc1ccc(C2CCN(CCCNC(=O)c3ccc(NC(=O)c4ccc(Cl)cc4)cc3)CC2)c(OC)c1 | 3.85 | 4.23 | 3.54
CC(=O)Nc1ccc(C(=O)NC2CCN(c3ccnc4cc(Cl)ccc34)CC2)cc1 | 0.22 | 1.09 | 1.09
CCCCCCN1CCCN(Cc2ccc(C(=O)Nc3cccc(CC)c3)cc2)CC1 | 4.76 | 3.36 | 8.83
Cc1cc(N(C)C)nc(Nc2ccc(NC(=O)c3c(F)cccc3Cl)cc2)n1 | 7.36 | 7.84 | -0.01
CCOC(=O)c1ccc(NC(=O)Nc2ccc(-c3ccc(-c4nc5cc(C(F)(F)F)ccc5[nH]4)cc3)cc2)cc1 | -1.59 | -0.19 | 1.54
